D1 antag – human D1 dopamine receptor antagonism. actives 3.2% (n = 360,000). HEK293 TREx D1 cells, calcium flux, dopamine EC80; stronger effect = lower value. AID 504652. activity change, negative = inhibition, % at 10 µM. P21728; in the data active = activity change below about -30%
Target sequence (P21728 whole entry, looked up): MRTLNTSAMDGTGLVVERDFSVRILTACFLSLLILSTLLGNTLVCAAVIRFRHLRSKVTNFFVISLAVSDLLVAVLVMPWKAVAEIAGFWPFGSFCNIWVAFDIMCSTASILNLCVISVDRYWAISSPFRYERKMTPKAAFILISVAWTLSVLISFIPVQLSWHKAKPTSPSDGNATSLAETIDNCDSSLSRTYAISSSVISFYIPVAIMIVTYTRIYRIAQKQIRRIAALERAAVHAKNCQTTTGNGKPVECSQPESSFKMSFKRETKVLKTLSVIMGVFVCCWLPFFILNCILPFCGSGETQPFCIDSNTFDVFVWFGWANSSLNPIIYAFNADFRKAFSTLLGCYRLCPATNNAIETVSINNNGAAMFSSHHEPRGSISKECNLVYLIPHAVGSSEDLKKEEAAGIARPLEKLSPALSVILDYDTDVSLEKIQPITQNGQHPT
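Inducible Hek293 Trex D1 cells (tetracycline, overnight, 30 C). Calcium dye 30–90 min RT. Antagonist mode: EC80 dopamine added after 180 s compound read.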
D1 PAM – human D1 dopamine receptor positive modulation; actives 0.036% (n = 360,000); potentiation, % at 10 µM; P21728; HEK293 TREx D1 cells, calcium flux, dopamine EC20 potentiation; in the data active = potentiation above about 30%
D1 ag – activates the human D1 dopamine receptor; P21728; HEK293 T-REx D1 cells, calcium flux, agonist mode; activation, % at 2 µM; actives 1% (n = 360,000); AID 504660; in the data active = activation above about 30%
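Agonism was scored from calcium flux recorded over 180 s (1 read/s) after pintool compound addition, following a 10-cycle baseline. Cells were inducible force-coupled HEK293 TREx D1, plated overnight at 30 C and loaded with no-wash calcium dye.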
DRD3 antagonist – D3 dopamine receptor (human) antagonism | P35462 | D3R cells, DiscoveRx beta-arrestin luminescence, antagonist mode; stronger effect = lower value | max response, negative = inhibition, % | actives 2.5% (n = 360,000) | AID 652054; in the data active = max response below about -50%; inconclusive = no clear call, values can overlap the other calls
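Cells expressing the human receptor were seeded at 1500 cells/well, incubated overnight at 37 degrees C in 5% CO2, then exposed to library compounds with dopamine controls for 90 minutes at 37 degrees C before luminescent detection.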
DRD3 agonist – D3 dopamine receptor (human) agonism; P35462; D3R DiscoveRx beta-arrestin cells, luminescence, 90 min; max activation, %; actives 0.58% (n = 410,000); AID 652048; in the data active = max activation above about 30%
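Cells at 1500/well, incubated overnight, then treated with pinned compounds (dopamine as control) for 90 min at 37 degrees C. DiscoveRx reagent added for 30 - 60 minutes at room temperature; luminescence read.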
A number is an active result; - = inactive; ? = inconclusive; . = no result given. Only some compounds are listed: those with a hit (about 6.1% of all), similar ones and a draw of the others.

SMILES	D1 antag	D1 PAM	D1 ag	DRD3 antagonist	DRD3 agonist
C=CCn1c(SCC(=O)Nc2ccc3c(c2)OCO3)nnc1-c1cc(Br)ccc1O	-	-	-	-51.1	-
CC(C)n1nnnc1-c1cc(Cl)cc(Cl)c1	-	-	-	-	-
CCOc1ccccc1C(=O)NC1(C(F)(F)F)C(=O)Nc2c1c(=O)[nH]c(=O)n2-c1ccccc1 (centres undefined)	-	-	-	.	-
Cc1ccccc1C(N)=O	.	.	.	-	-
COc1ccc(Cl)c(N2CCN(CCCNC(=O)Nc3ccc(C)cc3)CC2)c1	-60	-	-	-	-
COc1ccccc1CNC(=O)c1cn(C)c2ccc(S(=O)(=O)N(C)C3CCCCC3)cc2c1=O	-36.7	-	-	.	-
CC(=O)Nc1ccc(NC(=O)CSc2nnc(-c3cccs3)n2N)cc1	-	-	-	-	-
C[C@H](/C=C/[C@H](C)C(C)(C)O)[C@H]1CC[C@H]2/C(=C/C=C3C[C@@H](O)C[C@H](O)C3)CCC[C@]12C	.	.	.	.	-
Cc1ccccc1-c1csc2ncnc(Sc3nnnn3C)c12	-	-	-	.	.
CCc1nc2c(OCc3ccccc3C)cccn2c1N(C)C(=O)C(C)C	.	.	.	-78.2	-
Cc1ccc(CSCC(=O)N2CCN(c3ccccc3F)CC2)cc1	-	-	-	.	-
COc1cccc(CN2CCCC(C(=O)N3CCCCC3)C2)c1OC (centres undefined)	-	-	-	-61	-
Cc1ccc(C(NC(=O)c2cccc(S(=O)(=O)N3CCN(C)CC3)c2)c2ccccc2)cc1 (centres undefined)	-66	-	-	-	-
COCc1nnc(NC(=O)c2ccc(S(=O)(=O)N(CC(C)C)CC(C)C)cc2)o1	-	-	-	-	-
Cc1ccc(S(=O)(=O)NCc2ccccc2)cc1	-	-	-	-	-
CC(Oc1ccc(Cl)cc1)C(=O)N1CCN(C(=O)c2ccco2)CC1 (centres undefined)	-	-	-	-	-
CC1(C)[C@@H](OC(=O)CCC(=O)O)CC[C@]2(C)[C@H]3C(=O)C=C4[C@@H]5C[C@@](C)(C(=O)O)CC[C@]5(C)CC[C@@]4(C)[C@]3(C)CC[C@@H]12	.	.	.	.	-
Cn1c(CN2CCCCC2)nc2cc(NS(=O)(=O)c3ccc(F)cc3)ccc21	-	-	-	-73	-
CC(Oc1ccc(Cl)cc1)C(=O)Nc1cccc(S(=O)(=O)N2CCCC2)c1 (centres undefined)	.	.	.	-	-
CC(Sc1nc2ccccc2c(=O)n1CCc1ccc(S(N)(=O)=O)cc1)C(=O)NC(N)=O (centres undefined)	-	-	-	-	-
N#Cc1c2ccc([N+](=O)[O-])cc2[n+]([O-])n1-c1ccccc1	-61	-	-	.	.
O=C1Nc2ccccc2C1=Nc1ccccc1-c1ccccc1	.	.	.	-	-
O=C(NN=C1CCCCCC1)c1c[nH]c2ccccc12	-46	-	-	?	-
O=C(Nc1cccc(Cl)c1)Nc1nnc(CC2=CCCCC2)s1	-	-	-	-	33
COC(=O)/C(=C\c1ccc([N+](=O)[O-])o1)NC(=O)c1ccccc1	-	-	-	-	-
SMILES	D1 antag	D1 PAM	D1 ag	DRD3 antagonist	DRD3 agonist
COc1ccc(OC)c(NC(=O)C2CCN(c3cc(-c4ccccc4)nc4ncnn34)CC2)c1	-	-	-	-	-
CCOc1ccccc1CN1CCCC(C(=O)c2ccc(OC)c(OC)c2)C1 (centres undefined)	-	-	-	-51	-
Cc1cccc(C)c1OCC(O)CNC(C)(C)C (centres undefined)	-	-	-	-51	-
CN(Cc1ccccc1)S(=O)(=O)c1ccc(OCC(=O)N2CCC(C(N)=O)CC2)cc1	-	-	-	-	-
Nn1c(Cc2ccccc2F)nnc1SCCOc1ccc(Cl)cc1	-39.3	-	-	-	-
CN(CC(=O)Nc1ccccc1Cl)C(=O)COC(=O)CCN1C(=O)C2CC=CCC2C1=O (centres undefined)	-	-	-	-	-
Cc1ccccc1N/N=C/c1c(C)nc2ccccn12	-	-	-	-	-
c1ccc(CCCN2CCN(c3ccccn3)CC2)cc1	-	-	-	-62	-
O=C(NCc1ccc(F)cc1)c1cc(C2CCCN(C(=O)c3ccc4c(c3)CCO4)C2)on1 (centres undefined)	.	.	.	-	-
CCc1ccc(NC(=O)c2ccc(S(=O)(=O)NCc3cccnc3)cc2)cc1	-34	.	-	-	-
Cc1ccccc1CSCc1nc2ccccc2[nH]1	-30.1	-	-	-	-
COc1cc(Cl)cc(/C=C/c2ccc3cccc(O)c3n2)c1OC	-	-	-	-94	-
CS(=O)(=O)Cc1ccc(C(=O)NC2CCSc3ccccc32)cc1 (centres undefined)	-	-	-	-	-
CCN(CC)CCOC(=O)C1(c2ccccc2)CCCC1	-	-	-	-	-
COc1ccc(Cl)cc1NC(=O)NC(C)c1ccncc1 (centres undefined)	-	-	-	?	-
COc1cc(OC)c(NC(=O)Nc2ccc3c(c2)N(C)C(=O)c2ccccc2S3)cc1Cl	-	-	-	.	-
COc1ccc(NC(=O)CCN2CCCC(C)C2)cc1 (centres undefined)	-	-	-	-74	-
CC1=CC(c2ccccc2)n2nc(N3C(=O)c4ccccc4C3=O)nc2N1 (centres undefined)	-	-	-	-	-
CCCN1C(=O)C(=O)c2cc(Cl)ccc21	.	.	.	-73.7	-
O=[N+]([O-])c1cc(Br)cc(C=Nc2ccc3c(c2)OCO3)c1O	-	-	-	-78.3	-
COc1ccc(C(c2nnnn2-c2ccc3c(c2)OCCO3)N2CCN(C/C=C/c3ccccc3)CC2)cc1 (centres undefined)	.	.	.	-76	-
CCOC(=O)c1[nH]c2ccccc2c1NC(=S)Nc1cccc(C)c1	-	-	-	-53	-
Cc1cc2nc(NC(=O)C3(C)CCN3C(=O)C(C)C)[nH]c2cc1C (centres undefined)	.	.	.	-	66
C/C(=N\NC(=O)c1cc2ccccc2cc1O)c1ccc(C)o1	-	-	-	?	-
O=C(Cc1ccc(F)cc1)NC1CCSC1=O (centres undefined)	-33	-	-	-	-
SMILES	D1 antag	D1 PAM	D1 ag	DRD3 antagonist	DRD3 agonist
CCOC(=O)c1cc(S(=O)(=O)NCc2ccc(F)cc2)[nH]n1	-	-	-	.	-
CCn1c(=O)cc(OCC(=O)N(C)c2ccc(OC)cc2)c2ccccc21	-	-	-	.	-
COc1cccc2cc(C(=O)NCCN3CCOCC3)c(=O)oc12	-	-	-	-	-
Cc1ccc(C(=O)CSc2nc3ccccc3c(=O)[nH]2)cc1	-30.4	-	-	-	-
CC1CCC2C(=O)N(c3ccc(Cc4ccncc4)cc3)C(=O)C2C1 (centres undefined)	-30.3	-	-	-	-
Cn1cnnc1SCC(=O)Nc1ccccc1F	-	-	-	-	-
CC(C)(CO)Nc1nc(Cl)nc(NC2CCCCC2)n1	-	-	-	-	34

Screens (PubChem)
